# Measured values reported in PubChem BioAssay (Tox21).
# Values without a mark were called inactive. Inconclusive results are not listed. Entries that show only a call come without a potency. Calls of active or inactive are those of the source. Unless noted, the call rests on the fitted dose curve; in most records, active means well fitted curve in the direction sought with a large enough effect in the repeat runs; inconclusive means weak or mixed curves; inactive means no such curve, though single readings can be large; an effect the other way counts as inactive or inconclusive.
# Columns and labels:
# [1] = qHTS assay to identify small molecule agonists of the hypoxia (HIF-1) signaling pathway - cell viability counter screen (AID 1224844; calls by dose curve; further: nearly all actives have a fitted effect of over 50% in size)
# Procedure, shortened: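 Same wells as the HIF-1 reporter screen; ME-180 cells carrying HRE-bla, 17 hr treatment at 37C; CellTiter-Glo luminescence read after 30 min at room temperature.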
# [2] = qHTS assay to identify small molecule agonists of H2AX (AID 1224845; active means well fitted activation curve with a large enough effect in the signal ratio in the repeat runs, not every such curve was filed as active; the % refers to the signal ratio)
# Procedure, shortened: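 Wild-type CHO-K1 cells, plated overnight, exposed 3hr at 37C to 15 concentrations (0.76% DMSO final). Lysed, then HTRF anti-pH2AX (S139) cryptate and anti-H2AX-d2 antibodies, 24 hr room temperature; 665/620 nm emission read.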
# [3] = qHTS assay to identify small molecule agonists of the hypoxia (HIF-1) signaling pathway (AID 1224846; active means well fitted activation curve with a large enough effect in the signal ratio in the repeat runs, not every such curve was filed as active; the % refers to the signal ratio)
# Procedure, shortened: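 In ME-180 cells bearing an HRE-bla construct, 17 h treatment with DMSO-dissolved compounds at 37C was followed by CCF4-AM loading to quantify reporter induction.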
# [4] = qHTS assay to identify small molecule antagonists of the estrogen related receptor (ERR) signaling pathway from Tox21 library (AID 1224848); further: nearly all actives have a fitted effect of over 50% in size; further: potency means the concentration at half of the fitted maximal effect
# Procedure, shortened: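 Compounds dissolved in DMSO are pin-transferred onto ERR reporter cells (2,000 per well) that have settled for 6 h at 37 C. Plates then incubate 18 h at 37 C before ONE-Glo luciferase reagent and a luminescence read 30 min later.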
# [5] = qHTS assay to identify small molecule agonists of the estrogen related receptor (ERR) signaling pathway from Tox21 library (AID 1224849; calls by dose curve; further: nearly all actives have a fitted effect of over 15% in size); settings: ERR reporter cell line, ONE-Glo luciferase, 18 h; at 92.4 µM (top of the series) unless noted
# Procedure, shortened: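 Reporter cells (ERR, NTP source) treated with Tox21 10K compounds 18 h, 37 C. Readout: ONE-Glo luminescence, 30 min RT.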
# [6] = qHTS RealTime-Glo MT Cell Viability Assay in HepG2 cells - 24 hour (AID 1224867); further: nearly all actives have a fitted effect of over 50% in size
# Procedure, shortened: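 HepG2 suspension premixed with RealTime-Glo reagents is plated at 600 cells per well and left 5 h at 37 C/5% CO2. Compounds in DMSO then go in, and bioluminescence reflecting viable cell number is recorded over 40 h.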
# [7] = qHTS RealTime-Glo MT Cell Viability Assay in HEK293 cells - 32 hour (AID 1224868); further: nearly all actives have a fitted effect of over 50% in size; further: potency means the concentration at half of the fitted maximal effect
# Procedure, shortened: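 Reads taken at 0, 8, 16, 24, 32 and 40 h from the same wells. HEK293 cells (600/well) carried RealTime-Glo reagents from seeding, with compound added after a 5 h settle at 37 C.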
# [8] = A CellTox Green Cytotoxicity Assay to monitor cytotoxicity in HEK293 cells - 0 hour (AID 1224869); further: nearly all actives have a fitted effect of over 50% in size
# Procedure, shortened: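 Homogeneous no-lysis format: HEK293 cell suspension mixed with CellTox Green reagent, seeded, incubated 5 h at 37 C/5% CO2, then dosed by pintool with compound in DMSO.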
# [9] = qHTS RealTime-Glo MT Cell Viability Assay in HepG2 cells - 40 hour (AID 1224870); further: nearly all actives have a fitted effect of over 50% in size
# Procedure, shortened: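 HepG2 cells (600/well) mixed with RealTime-Glo MT reagent, settled 5 h at 37 C/5% CO2 before compound addition. Nonlytic NanoLuc luminescence from viable-cell prosubstrate reduction read repeatedly during 40 h treatment at 37 C.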
# [10] = qHTS assay to identify small molecule agonists of H2AX - cell viability counter screen (AID 1224847; calls by dose curve; further: top concentration of the series differs between compounds; nearly all actives have a fitted effect of over 30% in size)
# Procedure, shortened: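 Compounds tested at 15 concentrations were incubated 3 hr at 37C with wild-type CHO-K1 cells; cellular ATP-based luminescence (CellTiter-Glo) indicated viability.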
SMILES,Potency [1],Potency [2],outcome [3],Potency [4],"activity change, positive = activation [5]",Potency [6],Potency [7],Potency [8],Potency [9],Potency [10]
CC(C)CC(N(C)C)C1(c2ccc(Cl)cc2)CCC1 (stereo not drawn),inactive,inactive,inactive,inactive,1.9% [at 42.5 µM],inactive,inactive,inactive,inactive,
C[C@H]1CCC[C@H](O)CCCCCc2cc(O)cc(O)c2C(=O)O1,inactive,inactive,inactive,54.9 µM (active),-54.5%,inactive,34.9 µM (active),inactive,inactive,
COC(=O)c1ccccc1S(=O)(=O)NC(=O)N(C)c1nc(C)nc(OC)n1,inactive,inactive,inactive,inactive,6.39%,inactive,inactive,inactive,inactive,
CNC(=O)O/N=C(\C)SC,inactive,inactive,inactive,,,inactive,inactive,inactive,inactive,inactive
CCCCP(CCCC)CCCC,inactive,inactive,inactive,,,inactive,inactive,inactive,inactive,inactive
CC1(C)C(=O)NC(=O)NC1=O,inactive,inactive,inactive,inactive,-0.272%,inactive,inactive,inactive,inactive,
O=[N+]([O-])c1cccc2cccnc12,inactive,inactive,inactive,,,inactive,inactive,inactive,inactive,inactive
Cc1cnc[nH]1,inactive,inactive,inactive,,,inactive,inactive,inactive,inactive,inactive
CC(COc1ccc(Oc2ccccc2)cc1)Oc1ccccn1 (stereo not drawn),inactive,inactive,inactive,inactive,0.411%,inactive,,inactive,inactive,
COC(=O)COc1ccc(Cl)cc1Cl,inactive,inactive,inactive,inactive,8.64%,inactive,inactive,inactive,inactive,
NC(=S)C(N)=S,inactive,inactive,inactive,,-20.6%,inactive,inactive,inactive,,
Nc1c(Br)cc([N+](=O)[O-])cc1[N+](=O)[O-],inactive,inactive,inactive,,-26.5%,inactive,inactive,inactive,,
CCCCc1c(C)nc(NCC)[nH]c1=O,inactive,inactive,,inactive,5.33%,inactive,,inactive,,inactive
Cc1cccc(C#N)c1,inactive,inactive,inactive,,,inactive,inactive,inactive,inactive,
OC(Cn1cncn1)(c1ccc(F)cc1)c1ccccc1F (stereo not drawn),inactive,inactive,inactive,,,inactive,inactive,inactive,,
N#CC(O)c1ccccc1 (stereo not drawn),inactive,inactive,inactive,,,inactive,inactive,inactive,inactive,
O=S(=O)(O)C(F)(F)C(F)(F)C(F)(F)C(F)(F)C(F)(F)C(F)(F)F,inactive,inactive,inactive,,,inactive,inactive,inactive,inactive,
CC(C(O)c1ccccc1)N(C)C/C=C/c1ccccc1 (stereo not drawn),inactive,inactive,inactive,,,inactive,,inactive,,
Cc1ncsc1CCCl,inactive,inactive,inactive,,,inactive,inactive,inactive,inactive,
C[C@@H]1CN(C2CCC(C#N)(c3ccc(F)cc3)CC2)CC[C@]1(C(=O)O)c1ccccc1 (stereo partly drawn),inactive,inactive,,inactive,0.0799% [at 42.5 µM],inactive,inactive,inactive,,inactive
